# Test results taken from PMC5540273 (PLoS ONE, 2017).
# Test system: T1, YANK1
# T1 construct: gene STK32A
# Settings: concentration: 1 μM, replicates: in singlicate; n = 1
# 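Also: KINOMEscan kinase panel screen.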
row,SMILES,%Inh
1,Nc1n[nH]c2cnc(-c3ccccc3)cc12 [SB-642124],12%
2,CN(c1ccc(NC(=O)Nc2cc(C(F)(F)F)ccc2F)cc1)c1ccnc(Nc2ccc(S(N)(=O)=O)cc2)n1 [GW809893],17%
3,CC(C)c1nc(-c2cccc(NS(=O)(=O)c3c(F)cccc3F)c2F)c(-c2ccnc(Nc3ccc(N4CCOCC4)nc3)n2)s1 [GSK2008607],14%
4,O=C(Nc1cccc(-c2nn3ncccc3c2-c2ccnc(Nc3ccccc3)n2)c1)c1c(F)cccc1F [GSK198271],63%
5,O=C(Nc1ccccc1F)NC1CCN(c2ccnc(Nc3ccc(F)cc3)n2)CC1 [GSK1379800],0%
6,Cl.c1ccc(-c2ccc3c(Nc4ccc5[nH]ccc5c4)ccnc3c2)nc1 [GW440138],0%
7,COc1ccc(CNC(=O)NC2CCN(c3ccnc(Nc4ccc(F)cc4)n3)CC2)cc1 [GSK1379788],7%
8,CN(C)Cc1ccc(-c2ccc3c(Nc4ccc(Oc5ccccn5)cc4)ccnc3c2)o1 [GW567148],0%
9,CNC(=O)c1ccccc1Nc1nc(Nc2ccc(N3CCOCC3)cc2)ncc1Cl.Cl [GSK1576028],58%
10,CCS(=O)(=O)c1ccc(OC)c(Nc2nccc(-c3c(-c4cccc(NC(=O)c5c(F)cccc5F)c4)nn4ncccc34)n2)c1 [GSK326180],0%
11,c1ccc(Oc2ccc(Nc3ccnc4cc(-c5ccc(CNCCN6CCOCC6)o5)ccc34)cc2)nc1 [GW567145],0%
12,Cc1ccc(C)c(NC(=O)NC2CCN(c3ccnc(Nc4ccc(F)cc4)n3)C2)c1 (stereo not shown) [GSK1379720],0%
13,CCn1c(-c2nonc2N)nc2c(C#CC(C)(C)O)ncc(OCCCCN)c21.O=C(O)C(F)(F)F.O=C(O)C(F)(F)F [GSK507274],31%
14,COc1cc2c(cc1OCCN1CCNCC1)ncc1c3ccc(C#N)cc3[nH]c21,5%
15,COc1cccc(C(=O)Nc2cccc(Oc3ccc4nc(NC(=O)C5CC5)cn4n3)c2)c1,0%
16,FC(F)(F)c1ccc(/C=C/c2cncnc2Nc2ccc3[nH]c(Cc4ccccc4)nc3c2)cc1 [GW709199],0%
17,Cc1cccc(Nc2nc(N[C@H]3CCNC3)ncc2C(N)=O)c1.Cl [GSK2197149],19%
18,NCCCC(NC(=O)c1cc(Br)c(-c2ccnc3[nH]ccc23)s1)c1ccccc1.O=C(O)C(F)(F)F.O=C(O)C(F)(F)F (stereo not shown) [GSK1287544],0%
19,CC(C)(C)c1ccc2nccc(Nc3cccc(O)c3)c2c1 [GW856795],0%

row,SMILES,%Inh
1,c1ccc(-c2n[nH]cc2Nc2ccnc3ccccc23)nc1 [GW694077],0%
2,COc1cccc(NC(=O)NC2CCN(c3ccnc(Nc4cc(OC)c(OC)c(OC)c4)n3)C2)c1 (stereo not shown) [GSK1379763],1%
3,COC(=O)Nc1nc2ccc(Oc3ccc(NC(=O)Nc4cc(C(F)(F)F)ccc4F)cc3)cc2n1C.Cl [GW692089],0%
4,COc1cccc(C2=C(Nc3ccc(Cl)c(C(=O)O)c3)C(=O)NC2=O)c1 [SB-390769],100%
5,COc1cc(Nc2nccc(-c3c(-c4cccc(NC(=O)c5c(F)cccc5F)c4)nn4ccccc34)n2)cc(OC)c1OC [GSK323521],11%
6,Cn1cc(-c2[nH]c3cc(NC(=O)[C@H](N)C4CCCCC4)cc4c3c2C=NNC4=O)cn1,16%
7,Nc1ncc(-c2cccnc2)c2scc(-c3ccc4c(c3)CCN4C(=O)Cc3ccccc3)c12 [GSK683281],21%
8,CCCCc1nn2ncccc2c1-c1ccnc(Nc2ccc(N3CCN(C)CC3)cc2)n1 [GW684941],78%
9,O=C(Nc1n[nH]c2cc(-c3ccoc3)ccc12)C1CC1 [SB-738481],0%
10,Cl.c1ccc(-c2ccc3c(Nc4ccc5[nH]ncc5c4)ccnc3c2)nc1 [GW440137],3%
11,Cn1cc(-c2ccc3c(c2)CCN3C(=O)Cc2cccc(Cl)c2)c2c(N)ncnc21 [GSK2606590],10%
12,COc1cccc(-c2ccc3c(NC(=O)C4CC4)n[nH]c3n2)c1 [SB-710903],0%
13,Nc1ncc(-c2ccc3nccc(-c4ccncc4)c3c2)cc1S(=O)(=O)N1CCOCC1 [GSK1627798],4%
14,COc1cc(Nc2nccc(N3CCC(NC(=O)Nc4cccc(C(C)=O)c4)C3)n2)cc(OC)c1OC (stereo not shown) [GSK1379753],14%
15,COCCOCCOc1cc2ncc3c4ccc(C#N)cc4[nH]c3c2cc1OC,0%
16,COc1ccc(Nc2nccc(NCCNC(=O)c3cc4ccccc4s3)n2)cc1 [GSK1379896],12%
17,COC(=O)Nc1nc2cc(Oc3ccc(NC(=O)Nc4cc(C(F)(F)F)ccc4F)cn3)ccc2[nH]1.Cl.Cl [GW681170],9%
18,O=C(Nc1n[nH]c2nc(-c3ccc(O)cc3)ccc12)C1CC1 [SB-710363],0%
